What all share (test): NCI-60 one-dose screen, 48 h (100 = growth as untreated, 0 = no growth, -100 = all killed)
Details in all cases: 10 µM unless noted

For test [1], the system named is SK-MEL-2 melanoma.
In test [2] the test system is EKVX NSCLC.
The subject of test [3] is SN12C renal.
Test [4] has as its system TK-10 renal.
Test [5] relates to CAKI-1 renal.
Test [6] has as its system A498 renal.
Test [7] relates to CCRF-CEM leukemia.
Test [8] has as its system RPMI-8226 leukemia.
For test [9], the system named is OVCAR-8 ovarian.
The test system of test [10] is OVCAR-5 ovarian.
Test [11] relates to OVCAR-4 ovarian.
The subject of test [12] is SK-OV-3 ovarian.
Test [13] has as its system IGROV1 ovarian.
The test system of test [14] is OVCAR-3 ovarian.
For test [15], the system named is HS 578T breast.
The subject of test [16] is NCI/ADR-RES ovarian.
Test [17] relates to MOLT-4 leukemia.
In test [18] the test system is UO-31 renal.
The test system of test [19] is ACHN renal.
The subject of test [20] is SR leukemia.

About 83,000 compounds went through this panel and 20% of them were active in at least one assay; those are over-represented in the sample as a whole.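 Cell lines were cultured in 96-well plates, exposed to a single compound concentration, and assessed for percent growth 48 hours later.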 A number with no mark means an inactive call. The source made the active and inactive calls. The calls were made as follows: active = growth percent below 10; inactive = the rest.

As for `CN(C)CC(C)(CN(C)C)C(=O)/C=C/c1c(Cl)cccc1Cl`, the growth is 79.7% in test [1]; 5.55% (active) in [2]; 50.9% in test [3]; -8.98% (active) in test [4]; 52.7% in test [5]; 119% in test [6]. The growth in [7] is -4.65% (active); in test [8] it was -4.62% (active); in [9], -26.2% (active); in test [10], 53.1%; in test [11] it was 62.2%; in test [12] it was 91.9%. In addition, the growth in test [13] is 73.6%; in test [14] it was -31.3% (active); in test [15] it was 71.9%; in test [16], -29.7% (active).

On to `CCCCCCCCC(=O)OCCCC(CCC(CCC1CCCO1)OC(=O)CCCCCCCC)OC(=O)CCCCCCCC` (stereo not drawn), for which the growth in test [1] is 103%; in test [2], 94.1%; in [3] it was 92.9%; in test [4], 87.9%; in [5] it was 93.3%; in [6] it was 110%. In addition, the growth in [7] was 87.6%; in test [17], 117%; in [8] it was 112%; in test [9], 103%; in [10], 99.5%; in [11] it was 102%. The growth in test [12] was 96.4%; in test [13], 107%; in [14], 110%; in [15] it was 97.1%; in test [16] it was 103%.

In the case of `CC1(O)CCCCCC1`, the growth in [1] is 105%; in test [3] it was 99.9%; in test [18], 82.6%; in test [4], 99.5%; in [19] it was 103%; in [5], 101%. For the same compound, the growth in test [6] is 75.3%; in test [7], 92.7%; in test [17], 92.8%; in [20], 92.5%; in test [8] it was 102%; in test [9], 102%. Further, the growth in test [10] is 105%; in test [11], 107%; in test [12], 93.9%; in [13] it was 103%; in test [14], 103%; in test [15], 98.3%. Moreover, the growth in [16] is 102%.

With `CN1CCC(c2ccccc2)(c2ccccc2)C(=O)C1`, the growth in test [1] is 122%; in test [2] it was 47.3%; in test [3], 101%; in [4] it was 76.4%; in [19], 102%; in test [5] it was 71.2%. Moreover, the growth is 106% in test [6]; 29.1% in [7]; 92.7% in test [17]; 78.2% in test [20]; 41.7% in [8]; 95.9% in test [9]. The growth is 86.8% in test [10]; 57% in test [11]; 103% in test [12]; 89.8% in [13]; 68.7% in test [14]; 73.9% in [16].

For `O=C(Cc1nc2cc(Cl)c(Cl)cc2nc1CC(=O)c1cccnc1)c1cccnc1`, the growth in test [1] was 113%; in test [2], 54%; in [3] it was 75%; in test [4], 141%; in [5] it was 72.5%; in test [6] it was 133%. Besides, the growth in [7] was 31.4%; in [8], 45.1%; in test [9], 77.6%; in test [10], 103%; in [11] it was 83.9%; in [12], 94.7%. In addition, the growth in test [13] was 73.6%; in [14], 78.5%; in test [15], 76%; in [16], 76.4%.

As for `CCN(CC)CCNC(Cc1ccccc1)c1ccc(OCc2ccccc2)cc1` (stereo not drawn), the growth in test [1] was 97%; in [3] it was 73.2%; in [18] it was 41%; in [4], 64%; in test [19], 61.4%; in [5] it was 85.2%. Further, the growth in test [6] is 49.8%; in test [7], 51.4%; in test [17], 57.4%; in test [20], 24.7%; in test [8] it was 34.8%; in test [9] it was 79.7%. Further, the growth in [10] is 56.2%; in test [11], 66.7%; in test [12], 83.1%; in test [13], 57.7%; in test [14], 95.4%; in test [15] it was 70.8%.

Take `Oc1cc(Cl)ccc1Cc1ccc(Cl)cc1O`: the growth is 66.1% in [1]; 51.2% in [2]; 36.2% in [3]; 95.6% in test [4]; 49.4% in [19]; 92.9% in [5]. In addition, the growth is 126% in [6]; 45.7% in test [7]; 59.1% in test [20]; 18.7% in test [8]; 64.6% in test [9]; 30.1% in test [11]. Moreover, the results for the growth in test [12], in test [13] and in [14] were 90.8%, 82.5% and 40.2%, respectively.

On to `COc1ccc(C(OCC2OC(n3ccc(NC(=O)c4ccccc4)nc3=O)C(O)C2O)(c2ccccc2)c2ccccc2)cc1` (stereo not drawn), for which the growth in [1] is 90.1%; in [2], 38.4%; in test [3], -38.2% (active); in test [4], 81.5%; in test [5], 55%; in test [6], 52.8%. Besides, the growth in test [7] was 47.1%; in test [20], 12.4%; in [8] it was 3.08% (active); in test [9], 29%; in test [11], 25.9%; in [12] it was 75.1%. Moreover, the growth is 33.7% in test [13], 45.6% in [14] and 61.7% in test [15].

Regarding `O=C(c1ccccc1)C(Br)C(Br)c1ccccc1` (stereo not drawn), the growth is 75.5% in [1]; 108% in test [2]; 104% in test [3]; 103% in test [4]; 18.8% in [19]; -50.2% (active) in [5]. The growth is 88.4% in [6]; -14% (active) in test [7]; 47.5% in test [17]; 31.4% in test [20]; -3.12% (active) in test [8]; 78.8% in test [9]. The growth in [10] was 104%; in test [11], 90.2%; in test [12], 115%; in test [13], -22.3% (active); in [14], -10.9% (active); in test [15] it was 104%. Besides, the growth in test [16] was 117%.

The record behind these values is PubChem BioAssay (NCI).
